KLK7 zymogen act: proKLK7 zymogen activators, primary screen, biochemical, fluorescence intensity; Kallikrein-7 (Homo sapiens), P49862; 370,000 compounds, 0.9% hits; AID 652039, 2013; purified proKLK7, EDANS-DABCYL substrate fluorescence; 100% is mature enzyme control, 0% vehicle; activation, % at 7 µM;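 active = activation above the mean of all tested compounds plus 3 SD, computed per campaign excluding outliers beyond control limits, cut at about 13% in these data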
PLCb3 inh: human PLC-beta3 inhibitors, primary screen, biochemical, fluorescence; 1-phosphatidylinositol 4,5-bisphosphate phosphodiesterase beta-3 (Homo sapiens), Q01970; Purified PLC-beta3, fluorogenic substrate; inhibition, % at 12.2 µM; 370,000 compounds, 0.18% hits; AID 720704, 2013; in the data active = inhibition above about 11%
ADAM17 inh: ADAM17 inhibitors, primary screen, biochemical, QFRET. Disintegrin and metalloproteinase domain-containing protein 17 (Homo sapiens), P78536. recombinant ADAM17, EDANS/DABCYL FRET peptide cleavage. inhibition, % at 6.95 µM. 370,000 compounds, 0.83% hits. AID 720648, 2013;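 active = inhibition above the mean of compounds lying between control limits plus 3 SD, set per campaign, cut at about 8.5% in these data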
ADAM10 inh: human ADAM10 inhibitors, primary screen, biochemical, QFRET, HTS; Disintegrin and metalloproteinase domain-containing protein 10 (Homo sapiens), O14672; recombinant ADAM10, EDANS/DABCYL FRET peptide cleavage, 3 h; inhibition, % at 7 µM; 370,000 compounds, 0.62% hits; AID 720582, 2013;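 active = inhibition above a per-campaign cutoff equal to the mean of compounds falling between control-based bounds plus 3 SD, cut at about 20% in these data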
Target sequence (O14672 214-748 limits assumed): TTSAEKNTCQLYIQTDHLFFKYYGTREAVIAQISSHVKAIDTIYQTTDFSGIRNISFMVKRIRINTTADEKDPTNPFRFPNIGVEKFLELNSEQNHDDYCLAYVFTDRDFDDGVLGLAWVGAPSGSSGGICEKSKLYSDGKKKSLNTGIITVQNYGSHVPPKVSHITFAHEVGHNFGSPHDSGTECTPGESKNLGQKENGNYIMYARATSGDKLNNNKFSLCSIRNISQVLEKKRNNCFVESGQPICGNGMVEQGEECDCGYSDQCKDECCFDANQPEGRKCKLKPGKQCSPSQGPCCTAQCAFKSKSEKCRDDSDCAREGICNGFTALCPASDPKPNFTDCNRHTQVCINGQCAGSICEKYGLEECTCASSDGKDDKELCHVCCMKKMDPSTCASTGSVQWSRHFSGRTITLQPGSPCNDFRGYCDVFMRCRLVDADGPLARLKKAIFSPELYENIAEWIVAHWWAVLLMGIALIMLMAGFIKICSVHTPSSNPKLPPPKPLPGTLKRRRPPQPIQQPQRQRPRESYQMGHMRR
PLCg1 inh: PLC-gamma1 enzyme inhibitors, primary screen, biochemical, fluorescence, purified enzyme. 1-phosphatidylinositol 4,5-bisphosphate phosphodiesterase gamma-1 (Homo sapiens), P19174. fluorogenic substrate. inhibition, % at 12.2 µM. 370,000 compounds, 0.84% hits. AID 720700, 2013; in the data active = inhibition above about 9.5%
KLK7 act conf: proKLK7 zymogen activators, confirmation, biochemical, fluorescence intensity, triplicate; purified proKLK7, EDANS-DABCYL substrate fluorescence; scaled: vehicle 0, mature enzyme 100; shares compounds with KLK7 zymogen act; activation, % at 7 µM; 3,200 compounds, 68% hits;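 active = activation, as change over the incubation, above the mean of all tested compounds plus 3 SD, cut at about 13% in these data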
EDANS-DABCYL int: EDANS-DABCYL substrate optical interference, artefact control for kallikrein-7 zymogen activator project, biochemical, fluorescence intensity, high throughput | activation, % at 7 µM | AID 686952, 2013 | 3,200 compounds, 80% hits | no enzyme, 4 h; solvent 0%, active enzyme control 100% | shares compounds with KLK7 zymogen act;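 active = activation above the all-compound mean plus 3 SD, ignoring values outside control-based bounds, cut at about 4.8% in these data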;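 also: value is the 4 h activation minus the activation read at time zero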
A number is an active result; . = inactive; / = no result given. Compounds with a hit are over-represented: about 2.9% of the library has one in this group of screens.

SMILES	KLK7 zymogen act	PLCb3 inh	ADAM17 inh	ADAM10 inh	PLCg1 inh	KLK7 act conf	EDANS-DABCYL int
COc1cc2c(cc1OC)CN(C(=O)CSc1n[nH]c(N)n1)CC2	18	.	.	.	.	.	.
CCNc1ccc2c(Cl)cc(=O)oc2c1	25	.	.	.	.	30	38
Cc1ccc(/C(O)=C2/C(=O)C(=O)N(c3ccccn3)C2c2ccc(F)cc2)cc1 (stereo not drawn)	.	.	.	.	.	/	/
CCOC(=O)CCCNC(=O)O[C@@H]1CC[C@@]23CCCN2C(=O)CCC[C@H]3C1	/	.	.	.	.	/	/
CCC[C@H]1[C@@H](OC(=O)NCc2ccc(Cl)cc2)CC[C@@]23CCCN2C(=O)CCC[C@@H]13	/	.	.	.	.	/	/
OC(c1ccc(Cl)c(Cl)c1)c1ncc(-c2ccc(Cl)cc2)[nH]1 (stereo not drawn)	.	.	.	.	.	/	/
Cc1ccc(S(=O)(=O)NNC(=O)CCCCC(=O)NNS(=O)(=O)c2ccc(C)cc2)cc1	.	.	.	.	.	/	/
O=C(CCc1n[nH]c(=O)[nH]c1=O)Nc1cccc([N+](=O)[O-])c1	16.3	.	.	.	.	.	.
CC1CCC(CC(=O)O)(C(=O)O)CC1 (stereo not drawn)	.	.	.	.	.	/	/
COc1ccc(C[N+]2=C(N)NC3=C(C)Cn4c(=O)n(-c5ccccc5)c(=O)n4C3C2)c(OC)c1 (stereo not drawn)	.	.	.	.	.	/	/
COC(=O)C1CN(CCc2ccccc2)CCS(=O)(=O)N1Cc1ccccc1 (stereo not drawn)	.	.	.	.	.	/	/
Nc1cc(C(=O)O)c(Oc2ccc(Cl)cc2Cl)cc1C(=O)O	26	.	.	.	.	57	51
Cc1ccccc1C(=O)NC1CCN(CC(=O)N2CCCCC2C)CC1 (stereo not drawn)	.	.	.	.	.	/	/
O=C1CCC(=O)N1c1nc2nc(-c3ccccc3)cc(-c3ccccc3)n2n1	31	.	.	.	.	40	44
COc1ccccc1C1C2=C(CC(C)(C)CC2=O)N(CC(=O)O)C2=C1C(=O)CC(C)(C)C2	21.3	.	.	.	.	30.2	34.0
CCN(CC(=O)Nc1ccccc1C(F)(F)F)C(=O)CN1C(=O)NC2(CCCCC2)C1=O	.	.	.	.	.	/	/
O=c1[nH][nH]c(-c2ccccc2)c1C=Nc1ccccc1	.	.	.	.	.	/	/
O=C(Nc1nc2c(s1)CCc1ccccc1-2)c1cccs1	14.5	.	.	.	.	.	14.6
COc1ccc2nc3cc(Cl)ccc3c(Nc3cc(C(C)C)c(O)cc3C)c2c1	20	.	.	.	.	.	.
O=C(OC12CCCN(C1)/C(=C/c1ccc(Cl)cc1)C2)c1cccc(F)c1 (stereo not drawn)	.	.	.	.	.	/	/
Cn1c(=O)cc(OCCCC(=O)Nc2cc(-c3cn[nH]c3)ccn2)c2ccccc21	/	.	.	.	.	/	/
CC(C)c1cc(NCCOCCO)n2c(nc3ccccc32)c1C#N	54	.	.	.	.	52	50
Cc1nc2c(C)cccc2c2c1CCN2c1ccccc1F	157.4	.	.	.	.	61.3	68.6
O=C1CC(c2ccccc2)=NO1	.	.	.	.	.	/	/
Cc1ccc(N2C(=O)C3C(C2=O)N2C(c4cccs4)C4C(=O)N(c5ccc(C)cc5)C(=O)C4N2C3c2cccs2)cc1 (stereo not drawn)	.	.	13	.	.	/	/
CCOC(=O)N1CCN(C(=O)C2CCN(C(=O)c3ccc(C(C)(C)C)cc3)CC2)CC1	.	.	.	.	.	/	/
Cc1cc(=O)n2cc(-c3ccccc3)nc2[nH]1	16.2	.	.	.	.	.	.
COc1ccc(CN2C(=O)C(CC(=O)NC3CCCC3)CC(C(=O)N(C)C)=C2C)cc1 (stereo not drawn)	.	.	.	.	.	/	/
O=c1c2ccccc2n(CC(O)CN2CCCCC2)c2ccccc12 (stereo not drawn)	34	.	.	.	.	29	29
CC(C)C(NS(=O)(=O)c1ccc2c3c(cccc13)C(=O)N2)C(=O)O (stereo not drawn)	25	.	.	.	.	23	33

Compound activity: PubChem BioAssay, The Scripps Research Institute Molecular Screening Center
